This passage reports potency estimated from few doses results from article PMC11062922 (Nature Chemical Biology, 2023).

Holding throughout (set-up): species or system human, MV4-11 + K-562 + COLO205 + SK-N-BE2 + OVCAR-8
The test system of one test is ADRBK1. The settings on record: read-out: apparent Kd, n = 1.
For a further test, the system named is AKT2. The following applies: read-out: apparent Kd, n = 1.
In the next test the test system is CDK4. The settings on record: read-out: apparent Kd; compound concentrations: 100 nM and 1000 nM (sheet 'Samples'), CATDS: 0.36803542167658398; n = 1.
For another test, the system named is CDK6. The settings on record: read-out: apparent Kd, n = 1.
The test system of a further test is PIP4K2C. The settings on record: read-out: apparent Kd; compound concentrations:100 nM and 1000 nM (sheet 'Samples'); n = 1.
Another test has as its system RIOK2. The following applies: read-out: apparent Kd, n = 1.
The subject of another test is ADK. The settings on record: read-out: apparent Kd, n = 1.
The test system of the next test is AKT1. The settings on record: read-out: apparent Kd; compound concentrations: 100 nM and 1000 nM (sheet 'Samples'), CATDS: 0.124475037217828; n = 1.
The test system of a further test is AKT3. The settings on record: read-out: apparent Kd; compound concentrations: 100 nM and 1000 nM (sheet 'Samples'), CATDS: 0.12570475509553999; n = 1.
The subject of the next test is ILK. The settings on record: read-out: apparent Kd; compound concentrations: 100 nM and 1000 nM (sheet 'Samples'), CATDS: 0.12734816485016201; n = 1.
In the next test the test system is MAP2K2. The settings on record: read-out: apparent Kd; compound concentrations: 100 nM and 1000 nM (sheet 'Samples'), CATDS: 0.12469214085712101; n = 1.
For a further test, the system named is CLK1. The following applies: read-out: apparent Kd; compound concentrations: 100 nM and 1000 nM (sheet 'Samples'), CATDS: 5.4208995397741003E-2; n = 1.
A further test deals with DYRK1A. The settings on record: read-out: apparent Kd; compound concentrations: 100 nM and 1000 nM (sheet 'Samples'), CATDS: 5.0124883186775999E-2; n = 1.
In the next test the test system is GSK3A. The settings on record: read-out: apparent Kd; compound concentrations: 100 nM and 1000 nM (sheet 'Samples'), CATDS: 9.7790905070532702E-2; n = 1.
The next test deals with GSK3B. The settings on record: read-out: apparent Kd; compound concentrations: 100 nM and 1000 nM (sheet 'Samples'), CATDS: 0.116009702502103; n = 1.
The next test deals with ICK. The settings on record: read-out: apparent Kd; compound concentrations: 100 nM and 1000 nM (sheet 'Samples'), CATDS: 5.3965454645481803E-2; n = 1.
A further test concerns NQO2. The settings on record: read-out: apparent Kd; compound concentrations: 100 nM and 1000 nM (sheet 'Samples'), CATDS: 5.4334591839862598E-2; n = 1.
For a further test, the system named is PRKCA. The settings on record: read-out: apparent Kd; compound concentrations: 100 nM and 1000 nM (sheet 'Samples'), CATDS: 0.15913397901311099; n = 1.
Another test deals with PRKCB. The following applies: read-out: apparent Kd; compound concentrations: 100 nM and 1000 nM (sheet 'Samples'), CATDS: 9.8351239927142994E-2; n = 1.
The test system of the next test is PRKCD. The settings on record: read-out: apparent Kd; compound concentrations: 100 nM and 1000 nM (sheet 'Samples'), CATDS: 0.131457549494816; n = 1.
In a further test the test system is PRKCQ. The following applies: read-out: apparent Kd; compound concentrations: 100 nM and 1000 nM (sheet 'Samples'), CATDS: 0.25317838429330802; n = 1.
Another test relates to RPS6KA6. The settings on record: read-out: apparent Kd; compound concentrations: 100 nM and 1000 nM (sheet 'Samples'), CATDS: 0.14606611193567601; n = 1.
A further test concerns RPS6KB1. The settings on record: read-out: apparent Kd; compound concentrations: 100 nM and 1000 nM (sheet 'Samples'), CATDS: 4.9333736806527098E-2; n = 1.
The subject of a further test is CAMK4. The settings on record: read-out: apparent Kd; compound concentrations:100 nM and 1000 nM (sheet 'Samples'); n = 1.
The next test concerns FLT3. The following applies: read-out: apparent Kd; compound concentrations:100 nM and 1000 nM (sheet 'Samples'); n = 1.
In another test the test system is MAP2K1. The following applies: read-out: apparent Kd; compound concentrations:100 nM and 1000 nM (sheet 'Samples'); n = 1.
Another test relates to NNT. The settings on record: read-out: apparent Kd; compound concentrations:100 nM and 1000 nM (sheet 'Samples'); n = 1.
Another test has as its system NQO1. The settings on record: read-out: apparent Kd; compound concentrations:100 nM and 1000 nM (sheet 'Samples'); n = 1.
Where [1] appears, read: compound concentrations:100 nM and 1000 nM (sheet 'Samples').

Like-named read-outs stand apart in the source and are kept apart here.

As for `CC(=O)c1c(C)c2cnc(Nc3ccc(N4CCNCC4)cn3)nc2n(C2CCCC2)c1=O` [PFE-PKIS_32], the potency estimated from few doses in the test with ADRBK1 (setting [1]) was 1170 nM; with AKT2 (setting [1]) it was 1960 nM; in the test with CDK4 it was 118 nM; in the test with CDK6 (setting [1]), 82.3 nM; in the test on PIP4K2C, 1610 nM; with RIOK2 (setting [1]) it was 2040 nM.
Consider `CC(=O)N[C@@H](Cc1ccc(OP(=O)(O)O)cc1)C(=O)N[C@H]1CCC(=O)N2CCC[C@@H](C(=O)NCc3ccc(O)cc3)N2C1=O` [RO0324381-000], for which the potency estimated from few doses in the test with ADK (setting [1]) was 1270 nM.
Consider `Cl.Nc1n[nH]c2cc(-c3ccccn3)ccc12` [GSK2189892A], for which the potency estimated from few doses was 1470 nM in the test on ADRBK1 (compound concentrations: 100 nM and 1000 nM (sheet 'Samples'), CATDS: 0.135716479442168); 1730 nM in the test with AKT1; 1740 nM in the test with AKT2 (compound concentrations: 100 nM and 1000 nM (sheet 'Samples'), CATDS: 0.124185471208428); 1700 nM in the test on AKT3; 1880 nM in the test with CDK6 (compound concentrations: 100 nM and 1000 nM (sheet 'Samples'), CATDS: 0.119736809743275); 1660 nM in the test with ILK. In addition, the potency estimated from few doses is 1730 nM with MAP2K2; 1880 nM in the test on RIOK2 (compound concentrations: 100 nM and 1000 nM (sheet 'Samples'), CATDS: 0.119525040636944).
Take `Cn1cc(C2=C(c3cn(CCCNC(=N)N)c4ccccc34)C(=O)NC2=O)c2ccccc21` [RO0318352-000]: the potency estimated from few doses with ADK (compound concentrations: 100 nM and 1000 nM (sheet 'Samples'), CATDS: 5.0768617440539301E-2) is 1420 nM; with CLK1, 1010 nM; in the test with DYRK1A, 1530 nM; in the test on GSK3A, 125 nM; with GSK3B, 83.7 nM; with ICK it was 1040 nM. For the same molecule, the potency estimated from few doses in the test with NQO2 is 1000 nM; in the test with PRKCA, 45.1 nM; with PRKCB, 124 nM; in the test on PRKCD, 64.4 nM; with PRKCQ, 21.7 nM; in the test with RPS6KA6, 52.6 nM. For the same molecule, the potency estimated from few doses in the test with RPS6KB1 is 1670 nM.
Regarding `Nc1n[nH]c2nnc(-c3ccccc3)cc12` [SB-517389], the potency estimated from few doses in the test on ADRBK1 (setting [1]) is 1380 nM; in the test with CDK6 (setting [1]), 1870 nM.
Take `NS(=O)(=O)c1ccc(N/N=C2\C(=O)Nc3ccc(Cl)cc32)cc1` [GW280670X]: the potency estimated from few doses was 1880 nM with ADRBK1 (setting [1]); 1330 nM with CAMK4; 2280 nM in the test on CDK6 (setting [1]); 1090 nM in the test with FLT3; 2000 nM in the test with MAP2K1; 1290 nM in the test with NNT. Also, the potency estimated from few doses in the test with NQO1 is 1850 nM.
Consider `O=C(NCCCN1CCOC1=O)c1cnc(NCc2cc(Cl)ccc2Cl)nc1NC1CCCC1` [PFE-PKIS_12], for which, in the test with ADRBK1 (setting [1]), the potency estimated from few doses is 1110 nM.
